Our source for the Percent Effect values is ChEMBL document CHEMBL3988442, “University of Dundee, Small-Polar-MMV Screening Library” (2021).

Each structure is given as a SMILES string. Out of some 69,000 compounds screened, about 420 (0.61%) showed an effect of 50% or more. The entries come from a sample that favours strong results as a whole.

For this experiment, the target named is T1, Histidine--tRNA ligase (Leishmania infantum) (UniProt A4I591).
T1 sequence (whole entry): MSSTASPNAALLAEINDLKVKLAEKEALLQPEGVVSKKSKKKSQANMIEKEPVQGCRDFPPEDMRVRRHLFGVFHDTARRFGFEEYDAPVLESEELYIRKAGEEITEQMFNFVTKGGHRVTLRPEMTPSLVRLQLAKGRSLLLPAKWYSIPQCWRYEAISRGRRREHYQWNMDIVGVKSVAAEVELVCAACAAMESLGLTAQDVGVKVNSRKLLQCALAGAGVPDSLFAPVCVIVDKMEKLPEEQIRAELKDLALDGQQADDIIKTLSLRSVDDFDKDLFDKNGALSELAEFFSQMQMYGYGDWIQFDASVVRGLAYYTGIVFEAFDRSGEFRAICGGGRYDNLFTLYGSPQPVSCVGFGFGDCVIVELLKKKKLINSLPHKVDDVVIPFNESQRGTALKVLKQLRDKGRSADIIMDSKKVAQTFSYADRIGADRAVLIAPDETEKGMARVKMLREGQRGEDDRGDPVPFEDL
The experiment in a line: Leishmania infantum Histidine tRNA synthetase (LdHisRS). The following applies: 30 µM. Format: functional. Details: scale not given: in the data most compounds retested in dose-response had high values.
Regarding `c1ccc2c(c1)CN(c1ncnc3c1CCNC3)CCO2`, the Percent Effect was determined as 16.1%.
Next, `CCN1C[C@H]2[C@@H](C1)N(S(=O)(=O)c1ccccc1)CC[C@H]2OC`: 24%; `CN(C)S(=O)(=O)N1C[C@H]2CCC[C@@]2(COCc2ccccn2)C1`: -17.6%; `CC(=O)N1[C@H](Cn2cncn2)C[C@@H]2CN(C(=O)c3ccoc3)CC[C@@H]21`: 13.5%.
Next, `CN(C)c1nc(CNC(=O)Nc2cccc([S+](C)[O-])c2)cs1` (stereo not drawn): 27.1%; `COc1ccc(C2CCCN2c2nnc(C)s2)c(OC)c1` (stereo not drawn): 6.25%.
As for `Cc1nc[nH]c1CNC1CC(=O)N(CCc2cccc(Cl)c2)C1` (stereo not drawn), the Percent Effect amounted to 7.45%.
As to `Cc1nc(C)n(CC2CCCN2Cc2nc(N)c3ccccc3n2)n1` (stereo not drawn), the Percent Effect is 36.5%.
The value for `c1cncc(-c2ccc3c(c2)CCC32CCN(Cc3ccco3)CC2)c1` was 44%; that for `CCn1nc2c(cc1=O)CN(c1ncnc3ccsc13)CC2` was 58.6%.
Next, `O=C1CCC(C(=O)Nc2ccc(=O)n(Cc3ccc(Cl)c(Cl)c3)c2)N1` (stereo not drawn): 95.2%.
Regarding `COCCCN1C(=O)CC[C@H]2CN(Cc3ncc[nH]3)CC[C@H]21`, the Percent Effect stood at -49.3%.
The value for `Cc1cccc(CN2C[C@@H]3CN(C(=O)c4ccsc4)C[C@@H]3C2=O)n1` was 28.6%; that for `Cc1cc(C)n(CCCn2cncc2-c2ccc3c(c2)CC(C)N3C)n1` (stereo not drawn) was 64.4%; that for `Cc1cccc(=O)n1CCCNc1nc(N(C)C)nc2c1CCNC2` was 35.3%.
Next, `Cc1cc(C)cc(OCCC(=O)NC2CC(=O)N(C)C2)c1` (stereo not drawn): 74.7%.
The value for `CC(=O)Nc1ccc2nc(-c3nccn3CC(C)(C)CO)ccc2c1` was 10.6%; that for `CN(C)CCn1c(=O)oc2ccc(NC(=O)CC(C)(C)C)cc21` was 37.9%.
With `CCc1oc(C(=O)N2CC[C@H]3CC[C@@H](C2)N3)cc1CN(CC)CC`, the Percent Effect worked out at 12.6%.
Next, `N#Cc1ccc(N2CCC3(CC2)CC(OCc2cccnc2)CO3)cc1` (stereo not drawn): 33.3%.
The value for `Cc1c(Cl)cccc1NC(=O)Cn1cc(C(=O)O)ccc1=O` was 55%; that for `Cc1ccc(-n2cc(CN3CCN(C)[C@@H]4CS(=O)(=O)C[C@@H]43)cn2)cc1` was 11.4%; that for `Cc1ccc(C(=O)N2CCO[C@H]3[C@H](OCCN(C)C)CC[C@@H]32)cn1` was 9.72%.
Next, `CSc1ccccc1CN1C[C@@H]2CC[C@H](C1)N(CC1CC1)C2=O`: 21.6%; `Cc1csc(C2(NCc3csc(C4CC4)n3)CCCC2)n1`: 8.6%.
Regarding `O=C(NCc1ccoc1)Nc1ccc(CN2CCOC2=O)cc1`, the Percent Effect worked out at 2.88%.
The value for `Cn1nc2c(cc1=O)CN(CCN1CCCC1=O)CC2` was 4.39%; that for `COC[C@@]12CCO[C@@H]1CCN(C(=O)Cc1cccc(F)c1)C2` was 19.4%.
Next, `Cc1ccc(C(=O)N2C[C@@H]3COC[C@]3(COc3cccnc3)C2)cn1`: 7.52%; `Cc1ccc(-c2nc(CN3CCc4cnc(C)nc4C3)no2)cc1`: 21.4%.
The value for `CCOc1ccc(Cl)cc1CNCCCn1ccnc1` was 9.71%.
With `O=C1CC[C@H]2CN(c3ncc(F)cn3)CC[C@H]2N1CCc1ccccn1`, the Percent Effect came out at 4.84%.
As to `CN(C)CCNC(=O)C1Cc2nc(-c3ccsc3)sc2N1CC1CC1` (stereo not drawn), the Percent Effect stood at 22.2%.
Next, `O=C([C@@H]1C[C@@H]2CCN(Cc3ccco3)C[C@H]2O1)N1CCCO1`: 15%; `CSc1nc(N)cc(N2C[C@@H]3CC[C@H](C2)N(CC2CC2)C3=O)n1`: 24.7%; `CC(C)c1ccc(C(=O)O)cc1S(=O)(=O)Nc1ccc(=O)n(C)c1`: 84.6%.
The value for `COc1cccc(SCCCn2cnc3c(N)ncnc32)c1` was 4.08%.
The value for `O=C([C@H]1C[C@H]2OCC[C@H]2N(Cc2ccco2)C1)N1CCCO1` was 22.2%.
As for `Cc1nc(-c2ccc(CC(=O)N3CCN(C(=O)C4CC4)CC3)cc2)cs1`, the Percent Effect is 21.2%.
The value for `Cc1nnc(N2C[C@H](OCc3cccnc3)[C@H]3OCCC[C@H]32)s1` was 24.3%; that for `O=C(c1cscn1)N1CC[C@@H]2[C@@H]1CCN2c1ccccn1` was 10.5%.
Next, `COc1ccc(-c2nc(CCNc3nnc(C)c(C)c3C#N)co2)cc1`: 57.1%; `Cc1ccc(S(=O)(=O)N[C@H](CO)C(C)C)cc1N(C)C`: 53%; `COc1cccc(C2CC(=O)Nc3nc(N4CCOCC4)sc32)c1OC` (stereo not drawn): 111%.
Next, `Cc1cccc(CN2C(=O)CO[C@@H]3CN(CCO)C[C@H]32)c1`: 15.4%; `CCC[C@@H]1CN(C(=O)c2ccccc2C(C)=O)C[C@H]1N(C)C`: 8.57%; `O=C1N(c2cccc(F)c2)Cc2nc(=O)n(Cc3ccc(Cl)cc3)n21`: 9.78%.
Consider `CN(C)C(=O)N1C[C@@H]2CC[C@H](C1)N(Cc1nnc(-c3ccco3)o1)C2`, for which the Percent Effect amounted to -9.89%.
The value for `CCn1cc(C(=O)N2C[C@H]3C[C@H](Oc4ccccc4)C[C@H]3C2)cn1` was 11.5%; that for `NC(=O)c1ccc(N2CCCCC2)c(NC(=O)c2ccc(F)cc2Cl)c1` was 65.6%; that for `Cn1ccnc1CC1CCCN(C(=O)Nc2cccn(C)c2=O)C1` (stereo not drawn) was 17.3%.
Turning to `CN1CCO[C@@H]2CN(C(=O)NCc3cccc(F)c3)CC[C@@H]2C1`, the Percent Effect amounted to 4.54%.
Next, `O=C1NCC(C(=O)NCc2ccccc2CN2CCOCC2)N1` (stereo not drawn): 7.25%.
The value for `CN1CCCCC1c1cncc(N2CCC(O)CC2)n1` (stereo not drawn) was 14.5%.
Next, `CN(CC(O)CO)c1nc(-c2cccnc2)nc2c1CCNC2` (stereo not drawn): 7.85%; `O=C([C@H]1C[C@@H]2CCN(c3cccc(F)c3)C[C@H]2O1)N1CCCCO1`: 22.2%.
With `C1CC(CN2C[C@H]3CC[C@@H]2CN(Cc2noc(C4CCCC4)n2)C3)C1`, the Percent Effect turned out to be 8.51%.
Next, `COc1ccc(CN2C[C@@H]3CN(Cc4ccncc4)C[C@@H]3C2=O)cc1`: 13.6%; `O=C(NCc1cccs1)[C@]12COC[C@H]1CN(c1ncccn1)C2`: 5.26%.
Next, `CN1CCCC(Cc2ccnc3ccncc23)CC1` (stereo not drawn): 0%; `COc1ccc(CNC(=O)Nc2ccc(=O)n(C)c2)cc1`: 114%; `c1ccc(-c2noc(CNC3CCCN(c4cccnn4)C3)n2)nc1` (stereo not drawn): 67.7%.
Next, `Cn1nc2c(cc1=O)CN(Cc1ccc(-n3cccn3)cc1)CC2`: 33.3%; `CCN1C[C@@H]2CN(C(=O)c3ccsc3)C[C@@H]2C1=O`: -28.6%.
On to `Cc1ccc(-n2nc(C)c3c2NC(=O)CC3c2cnc(N)s2)cc1` (stereo not drawn), for which the Percent Effect came to 17.3%.
Next, `CCOCCN1CCN(Cc2nnc(-c3ccco3)o2)CC1`: 8.51%.
Next, `CNC(=O)CN1CC[C@H]2CN(C(=O)c3cc[nH]n3)C[C@H]2C1`: 16.7%; `C1CC(CN2C[C@@H]3C[C@@H](c4nnc(C5CC5)o4)O[C@@H]3C2)CCO1`: 11.1%.
Next, `N#CCCSc1sc2c(O)cc(O)nc2c1C#N`: 74.2%; `Cc1n[nH]c(SCC(=O)N2C[C@H]3CC[C@@H]2CN(c2ncccn2)C3)n1`: 9.38%; `CS(=O)(=O)NC[C@]12COC[C@H]1CN(C(=O)c1cnccn1)C2`: -2.65%.
As to `O=C(NCc1ccco1)[C@H]1CC[C@@H]2[C@@H](CCN2Cc2nccs2)O1`, the Percent Effect was 31.5%.
Next, `Cc1noc(C(C)Nc2ccc3oc(C(C)C)nc3c2)n1` (stereo not drawn): 106%; `O=C1C[C@H]2[C@@H](CCN2C(=O)c2ccc[nH]2)N1CCN1CCCC1`: 8.06%.
As to `CC(C(=O)Nc1nccs1)N1CCc2nn(C)c(=O)cc2C1` (stereo not drawn), the Percent Effect is 23.2%.
Next, `CSCC(=O)N1C[C@H]2CC[C@@H]1CN(Cc1ccccc1)C2`: 26.9%.
The value for `Cn1cc(NC(=O)CCc2ccsc2)ccc1=O` was 103%; that for `CN(C)C(=O)N1C[C@@H]2CCCO[C@@H]2[C@H](N(C)Cc2ccco2)C1` was 11.4%; that for `COc1ccc(NC(=O)Cn2nc(C)c(C)cc2=O)cc1OC` was 7.69%.
Consider `CNc1cc(C)nc(-c2cc(NC)nc3[nH]ccc23)n1`, for which the Percent Effect came out at -2.04%.
The value for `CC(C)CNC(=O)N1C[C@H]2C[C@H](C(=O)NCc3ccccc3)[C@@H](C1)O2` was 14.6%; that for `Cc1nc([C@H]2C[C@H]3CN(C(=O)c4cc(C)c(C)s4)CC[C@@H]3O2)no1` was 20.6%; that for `COc1ccc(CN2C[C@@H]3OCCN(CCN(C)C)[C@@H]3C2)cc1` was 15.6%.
The value for `CC(=O)N1CCO[C@@H]2CN(S(=O)(=O)c3ccc(C)cc3)CC[C@@H]2C1` was 50.9%.
Next, `Cc1ccc(N2C[C@H]3OCC[C@H]3[C@H](C(=O)NCC3CC3)C2)nn1`: 0%; `CS(=O)(=O)N1C[C@@H]2CC[C@H](C1)N(C(=O)CCc1n[nH]c3c1CCCC3)C2`: 14.5%; `O=C([C@H]1C[C@@H]2[C@@H](C1)OCCN2CC1CC1)N1CCCC1`: 19.3%.
Take `CN(Cc1ccco1)[C@@H]1CN(C(=O)c2cnccn2)C[C@@H]2CCCO[C@@H]21`: the Percent Effect is 11.3%.
On to `Cc1nn(CCC#N)c(C)c1[C@@H]1C=C[C@@H](NCc2cccc(Cl)c2)C1`, for which the Percent Effect was determined as 50%.
Consider `Cc1ncsc1C(=O)N1CC[C@@H]2[C@@H](CC1)OCCN2c1cccnc1`, for which the Percent Effect stood at 10.5%.
`Cc1ccc(CNC(C)(C)c2noc(C(C)(C)C)n2)o1`: the Percent Effect was determined as 27.1%.
Next, `Cn1cccc1C(=O)N1CCO[C@@H]2CN(Cc3ccco3)C[C@@H]2C1`: 11.8%.
The value for `COc1ccc(CNC(=O)Nc2ccc(S(=O)(=O)C(F)F)cc2)cc1` was 18.3%.
Regarding `c1cncc(-c2ccc3c(c2)C2(CC3)CCN(c3nncs3)CC2)c1`, the Percent Effect came out at 53.3%.
The value for `O=C(c1ccccc1)N1CC[C@H]2C[C@@H](c3nnc(C4CC4)o3)O[C@@H]2C1` was 13.6%; that for `O=C1CO[C@H]2CN(Cc3ccc(F)c(F)c3)C[C@H]2N1` was 1.35%; that for `Cc1cc(-c2cnc(C)nc2CN(C)C(=O)c2ccccn2)on1` was 2.07%.
The value for `CC(C)Oc1cccc(CN(C)C(=O)Nc2cccn(C)c2=O)c1` was 13.9%; that for `COc1ccc(C(C)=O)cc1CN1CCn2cccc2C1C` (stereo not drawn) was 52.7%; that for `C(=C\c1ccc(CN2CCCC2)cn1)/c1ccccc1` was 22.6%.
The value for `CC(NC(=O)N1CCC(c2ccccc2)CC1)c1nncn1C` (stereo not drawn) was 13.8%.
On to `Cn1cc(-c2c(C#N)c(N)nc3c2CCc2[nH]ccc2-3)cn1`, for which the Percent Effect is 97.4%.
The value for `Cc1ccc(N2CCCC(NCc3ccc(C)s3)C2)nn1` (stereo not drawn) was 12.3%; that for `O=C(c1cccnc1)N1C[C@@H]2CC[C@H](C1)N(Cc1ccc(F)cc1Cl)C2` was 7.2%; that for `Cc1cccc(S(=O)(=O)N2C[C@H]3C[C@H](C(=O)NCC(C)C)[C@@H](C2)O3)c1` was 12%.
For the compound `Cc1ccnc(N2CCN(C[C@]3(O)CCCN4CCCC[C@@H]43)CC2)c1`, the Percent Effect worked out at 2.86%.
Next, `CN(Cc1ccsc1)C(=O)Nc1ccc(S(=O)(=O)N(C)C)cc1`: -30.3%; `c1ccc(CN2C[C@@H]3CC[C@H](C2)N(Cc2nnc(C4CC4)o2)C3)cc1`: 34%.
